For eight compounds, growth results are on record in PubChem BioAssay (NCI).

Among the test systems are HT29 colon; SNB-75 CNS; SNB-19 CNS; U251 CNS; PC-3 prostate; SK-MEL-5 melanoma; UACC-62 melanoma; LOX IMVI melanoma; SK-MEL-28 melanoma; SK-MEL-2 melanoma; SN12C renal; UO-31 renal; TK-10 renal; ACHN renal; CAKI-1 renal; A498 renal; CCRF-CEM leukemia; MOLT-4 leukemia; SR leukemia.
What all share (assay): NCI-60 one-dose screen, 48 h (100 = growth as untreated, 0 = no growth, -100 = all killed)
Holding throughout (settings): 10 µM

The panel holds about 83,000 compounds, 20% with a hit somewhere; the sample as a whole holds those more often.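 96-well plates, one dose, 48 hours. Percent growth reported; active if below 10.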 Values without a mark were called inactive. Calls of active or inactive are those of the source.

Turning to `COc1ccc(/C=C2/CN(CCC#N)C/C(=C\c3ccc(OC)cc3)C2=O)cc1`, the growth with HT29 colon was -37.6% (active); in the assay on SNB-75 CNS, 51.4%; in the assay with SNB-19 CNS it was 59.6%; in the assay on U251 CNS, -28.3% (active); in the assay with PC-3 prostate it was -11.7% (active); in the assay with SK-MEL-5 melanoma it was -0.858% (active). Besides, the growth in the assay on UACC-62 melanoma is -27.5% (active); with LOX IMVI melanoma it was -53.7% (active); in the assay on SK-MEL-28 melanoma, 6.16% (active); with SK-MEL-2 melanoma, 57.3%; with SN12C renal, -57% (active); in the assay with UO-31 renal, -43.8% (active). The growth is 16.2% with TK-10 renal; 8.83% (active) in the assay with ACHN renal; -19.4% (active) in the assay on CAKI-1 renal; 56.3% with A498 renal; 0.103% (active) in the assay with CCRF-CEM leukemia; 3.59% (active) with MOLT-4 leukemia. Also, in the assay on SR leukemia, the growth was -2.63% (active).
In the case of `COc1ccc(-c2ccc(-c3ccc(C(=N)N)cn3)o2)cc1`, the growth is 14.1% in the assay on HT29 colon; 61.1% with SNB-75 CNS; 91.5% in the assay with SNB-19 CNS; 76.3% in the assay on U251 CNS; 68.3% in the assay on PC-3 prostate; 72.3% in the assay with SK-MEL-5 melanoma. For the same compound, the growth in the assay with UACC-62 melanoma is 89.7%; in the assay with LOX IMVI melanoma, 61.8%; in the assay with SK-MEL-28 melanoma, 86.5%; in the assay on SK-MEL-2 melanoma, 99.5%; in the assay on SN12C renal, 74.9%; in the assay on UO-31 renal, 30.7%. The growth with TK-10 renal is 117%; with ACHN renal, 80.6%; with CAKI-1 renal it was 75.1%; in the assay on A498 renal it was 59.4%; with CCRF-CEM leukemia it was 74.3%; in the assay with MOLT-4 leukemia, 52.7%. The growth with SR leukemia is 10.3%.
With `O=S(=O)(Nc1ccccn1)c1ccc(N=Nc2ccc(O)c3ncccc23)cc1`, the growth in the assay on HT29 colon was 79.5%; with SNB-75 CNS, -6.04% (active); in the assay with SNB-19 CNS, 12%; with U251 CNS, 0.16% (active); in the assay with PC-3 prostate it was -5.46% (active); in the assay with SK-MEL-5 melanoma, -4.96% (active). The growth is -4.64% (active) with UACC-62 melanoma; 13.7% with LOX IMVI melanoma; 33.9% in the assay on SK-MEL-28 melanoma; -30.1% (active) with SK-MEL-2 melanoma; 5.49% (active) with SN12C renal; -24.1% (active) in the assay with UO-31 renal. The growth was -1.22% (active) in the assay on TK-10 renal; -1.83% (active) in the assay with ACHN renal; -4.15% (active) with CAKI-1 renal; -11.5% (active) in the assay with A498 renal; 7.55% (active) in the assay on CCRF-CEM leukemia; 4.77% (active) in the assay with MOLT-4 leukemia. In addition, the growth in the assay on SR leukemia is 0.457% (active).
Turning to `NC(=O)CC1(c2ccccc2)CCCCC1`, the growth was 104% with HT29 colon; 95.3% with SNB-75 CNS; 105% with SNB-19 CNS; 102% with U251 CNS; 99.4% in the assay on PC-3 prostate; 106% with SK-MEL-5 melanoma. Besides, the growth with UACC-62 melanoma is 107%; with LOX IMVI melanoma, 96.1%; with SK-MEL-28 melanoma it was 110%; with SK-MEL-2 melanoma, 102%; with SN12C renal, 101%; with UO-31 renal, 93.1%. The growth with TK-10 renal is 109%; in the assay with ACHN renal, 104%; in the assay on CAKI-1 renal, 96.8%; with A498 renal, 102%; in the assay with CCRF-CEM leukemia it was 98.9%; with MOLT-4 leukemia, 94.2%. The growth with SR leukemia is 90.9%.
In the case of `O=C1/C(=C/c2ccc([N+](=O)[O-])s2)Oc2ccccc21`, the growth was -15% (active) in the assay on HT29 colon; -7.58% (active) in the assay on SNB-75 CNS; -0.508% (active) with SNB-19 CNS; -76.5% (active) with U251 CNS; -23.2% (active) with PC-3 prostate; -64.8% (active) with SK-MEL-5 melanoma. Moreover, the growth is -80.4% (active) with UACC-62 melanoma; -70.4% (active) in the assay on LOX IMVI melanoma; -35.9% (active) with SK-MEL-28 melanoma; -48.9% (active) in the assay on SK-MEL-2 melanoma; -23.1% (active) in the assay on SN12C renal; -78.1% (active) in the assay on UO-31 renal. Also, the growth with TK-10 renal was -21.5% (active); with ACHN renal, -55.3% (active); with CAKI-1 renal, -26.8% (active); in the assay on A498 renal, 97.9%; with CCRF-CEM leukemia, -13% (active); with MOLT-4 leukemia it was -6.14% (active). For the same compound, in the assay on SR leukemia, the growth was 7.01% (active).
On to `O=C(CCCCC(=O)Nc1ccc2c(c1)/C(=C/c1ccc[nH]1)C(=O)N2)NO`, for which the growth with HT29 colon was 68.7%; with SNB-75 CNS it was 47.7%; with SNB-19 CNS, 83%; with U251 CNS it was 69.3%; in the assay with PC-3 prostate, 80.1%; with SK-MEL-5 melanoma, 65%. For the same compound, the growth was 68.5% in the assay on UACC-62 melanoma; 94.4% with LOX IMVI melanoma; 60.4% in the assay on SK-MEL-28 melanoma; 59.4% with SK-MEL-2 melanoma; 93.1% in the assay with SN12C renal; 83.6% in the assay on UO-31 renal. In addition, the growth was 86% in the assay on TK-10 renal; 101% in the assay on ACHN renal; 97.8% in the assay on CAKI-1 renal; 50.8% in the assay on A498 renal; 32.4% in the assay with CCRF-CEM leukemia; 60.8% in the assay on MOLT-4 leukemia. The growth in the assay with SR leukemia is 45.4%.
`C[C@@H]1C=C2C(=O)O[C@@H]3CC[C@H](C1)[C@]23O`: the growth in the assay on HT29 colon was 73.8%; in the assay with SNB-75 CNS it was 69.3%; in the assay on SNB-19 CNS, 105%; with U251 CNS it was 87.6%; with PC-3 prostate, 87.2%; in the assay with SK-MEL-5 melanoma, 92.8%. Besides, the growth with UACC-62 melanoma was 91.6%; with LOX IMVI melanoma it was 55.1%; in the assay with SK-MEL-28 melanoma, 88.1%; in the assay on SK-MEL-2 melanoma, 97.3%; with SN12C renal, 81%; in the assay on UO-31 renal, 63.4%. The growth was 75.8% in the assay with TK-10 renal; 72.3% in the assay with ACHN renal; 50.6% in the assay with CAKI-1 renal; 129% with A498 renal; 18.6% with CCRF-CEM leukemia; 62.8% with MOLT-4 leukemia. For the same compound, in the assay on SR leukemia, the growth was 18.6%.
For `COC(=O)C(C(C[N+](=O)[O-])c1ccccc1)=P(c1ccccc1)(c1ccccc1)c1ccccc1` (configuration not stated), the growth in the assay with HT29 colon was 67.7%; with SNB-75 CNS, 85.3%; with SNB-19 CNS it was 98.4%; in the assay with U251 CNS it was 88.3%; in the assay with PC-3 prostate, 85.4%; with SK-MEL-5 melanoma, 98.5%. The growth is 90% in the assay with UACC-62 melanoma; 58.1% with LOX IMVI melanoma; 109% with SK-MEL-28 melanoma; 89.4% in the assay on SK-MEL-2 melanoma; 100% with SN12C renal; 73.1% in the assay on UO-31 renal. In addition, the growth is 97.2% with TK-10 renal; 93.9% in the assay with ACHN renal; 84.3% in the assay with CAKI-1 renal; 59.8% in the assay with A498 renal; 77.1% with CCRF-CEM leukemia; 90.3% in the assay with MOLT-4 leukemia. The growth with SR leukemia was 14.6%.
